# Laboratory results: the supplement of paper PMC8728848
# This is one part of a sample in which the strongest signals are shown more often than they occur.
# Assays:
# Assay in all cases: glycan array binding signal (z-score within array); higher = stronger binding
# Conditions in all cases: glycan notation: IUPAC condensed, linker removed
# [1] = biological target: Fuc(a1-2)Gal(b1-3)GlcNAc(b1-3)[Neu5Ac(a2-6)Gal(b1-4)GlcNAc(b1-6)]Gal(b1-4)Glc
# Summary of the method: (§1)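 Glycan array data were curated from 3228 arrays in the Consortium for Functional Glycomics database and kept only where the protein sequence was available. Glycan names were converted to IUPAC-condensed notation, and columns mapping to the same glycan were averaged. The binding signal is a within-array Z-score, averaged across arrays of the same protein sequence at different concentrations or buffers and across linkers. Negative Z-scores can be read as non-binding.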
# [2] = biological target: Fuc(a1-2)Gal(b1-4)GlcNAc(b1-3)Gal(b1-4)GlcNAc(b1-2)Man(a1-3)[Fuc(a1-2)Gal(b1-4)GlcNAc(b1-3)Gal(b1-4)GlcNAc(b1-2)Man(a1-6)]Man(b1-4)GlcNAc(b1-4)GlcNAc
# Summary of the method: as §1
# [3] = biological target: Fuc(a1-2)Gal(b1-4)GlcNAc(b1-3)GalNAc
# Summary of the method: as §1
# [4] = biological target: Fuc(a1-2)Gal6S(b1-3)GlcNAc
# Summary of the method: as §1
# [5] = biological target: Fuc(a1-2)[Gal(a1-3)]Gal(b1-4)GlcNAc
# Summary of the method: as §1
# [6] = biological target: Fuc(a1-2)[Gal(a1-3)]Gal(b1-4)GlcNAc(b1-2)Man(a1-3)[Fuc(a1-2)[Gal(a1-3)]Gal(b1-4)GlcNAc(b1-2)Man(a1-6)]Man(b1-4)GlcNAc(b1-4)GlcNAc
# Summary of the method: as §1
# [7] = biological target: Fuc(a1-2)[GalNAc(a1-3)]Gal(b1-4)GlcNAc
# Summary of the method: as §1
# [8] = biological target: Fuc(a1-2)[GalNAc(a1-3)]Gal(b1-4)GlcNAc(b1-2)Man(a1-3)[Fuc(a1-2)[GalNAc(a1-3)]Gal(b1-4)GlcNAc(b1-2)Man(a1-6)]Man(b1-4)GlcNAc(b1-4)GlcNAc
# Summary of the method: as §1
# [9] = biological target: Fuc(a1-2)[GalNAc(a1-3)]Gal(b1-4)[Fuc(a1-3)]GlcNAc
# Summary of the method: as §1
# [10] = biological target: Fuc(a1-2)[GalNAc(a1-3)]Gal(b1-4)[Fuc(a1-3)]GlcNAc(b1-3)GalNAc
# Summary of the method: as §1
# [11] = biological target: Fuc(a1-3)[Gal(b1-4)]GlcNAc(b1-2)Man(a1-3)[Fuc(a1-3)[Gal(b1-4)]GlcNAc(b1-2)Man(a1-6)]Man(b1-4)GlcNAc(b1-4)GlcNAc
# Summary of the method: as §1
# [12] = biological target: Gal(a1-3)Gal
# Summary of the method: as §1
# [13] = biological target: Gal(a1-4)Gal(b1-4)Glc
# Summary of the method: as §1
# [14] = biological target: Gal(b1-3)GalNAc
# Summary of the method: as §1
# [15] = biological target: Gal(b1-3)GalNAc(b1-4)Gal(b1-4)Glc
# Summary of the method: as §1
# [16] = biological target: Gal(b1-3)GlcNAc(b1-3)Gal(b1-4)GlcNAc
# Summary of the method: as §1
# [17] = biological target: Gal(b1-3)GlcNAc(b1-3)Gal(b1-4)GlcNAc(b1-6)[Gal(b1-3)GlcNAc(b1-3)]Gal(b1-4)Glc
# Summary of the method: as §1
# [18] = biological target: Gal(b1-4)GlcNAc(b1-3)Gal(b1-4)GlcNAc(b1-2)Man(a1-3)[Gal(b1-4)GlcNAc(b1-3)Gal(b1-4)GlcNAc(b1-2)Man(a1-6)]Man(b1-4)GlcNAc(b1-4)[Fuc(a1-6)]GlcNAc
# Summary of the method: as §1
# [19] = biological target: Gal(b1-4)GlcNAc(b1-3)Gal(b1-4)GlcNAc(b1-2)[Gal(b1-4)GlcNAc(b1-3)Gal(b1-4)GlcNAc(b1-6)]Man(a1-6)[Gal(b1-4)GlcNAc(b1-3)Gal(b1-4)GlcNAc(b1-2)Man(a1-3)]Man(b1-4)GlcNAc(b1-4)GlcNAc
# Summary of the method: as §1
# [20] = biological target: Gal(b1-4)GlcNAc(b1-3)Gal(b1-4)GlcNAc(b1-3)Gal(b1-4)GlcNAc(b1-2)Man(a1-3)[Gal(b1-4)GlcNAc(b1-3)Gal(b1-4)GlcNAc(b1-3)Gal(b1-4)GlcNAc(b1-2)Man(a1-6)]Man(b1-4)GlcNAc(b1-4)[Fuc(a1-6)]GlcNAc
# Summary of the method: as §1
# [21] = biological target: Gal(b1-4)GlcNAc(b1-3)Gal(b1-4)GlcNAc(b1-3)Gal(b1-4)GlcNAc(b1-2)[Gal(b1-4)GlcNAc(b1-3)Gal(b1-4)GlcNAc(b1-3)Gal(b1-4)GlcNAc(b1-6)]Man(a1-6)[Gal(b1-4)GlcNAc(b1-3)Gal(b1-4)GlcNAc(b1-3)Gal(b1-4)GlcNAc(b1-2)Man(a1-3)]Man(b1-4)GlcNAc(b1-4)[Fuc(a1-6)]GlcNAc
# Summary of the method: as §1
# [22] = biological target: Gal(b1-4)GlcNAc(b1-3)Gal(b1-4)GlcNAc(b1-3)Gal(b1-4)GlcNAc(b1-3)Gal(b1-4)GlcNAc(b1-2)Man(a1-3)[Gal(b1-4)GlcNAc(b1-3)Gal(b1-4)GlcNAc(b1-3)Gal(b1-4)GlcNAc(b1-3)Gal(b1-4)GlcNAc(b1-2)Man(a1-6)]Man(b1-4)GlcNAc(b1-4)GlcNAc
# Summary of the method: as §1
# [23] = biological target: Gal(b1-4)GlcNAc(b1-3)Gal(b1-4)GlcNAc(b1-3)Gal(b1-4)GlcNAc(b1-3)Gal(b1-4)GlcNAc(b1-2)Man(a1-3)[Gal(b1-4)GlcNAc(b1-3)Gal(b1-4)GlcNAc(b1-3)Gal(b1-4)GlcNAc(b1-3)Gal(b1-4)GlcNAc(b1-2)Man(a1-6)]Man(b1-4)GlcNAc(b1-4)[Fuc(a1-6)]GlcNAc
# Summary of the method: as §1
# [24] = biological target: Gal(b1-4)GlcNAc(b1-3)Gal(b1-4)GlcNAc(b1-3)Gal(b1-4)GlcNAc(b1-3)Gal(b1-4)GlcNAc(b1-2)[Gal(b1-4)GlcNAc(b1-3)Gal(b1-4)GlcNAc(b1-3)Gal(b1-4)GlcNAc(b1-3)Gal(b1-4)GlcNAc(b1-6)]Man(a1-6)[Gal(b1-4)GlcNAc(b1-3)Gal(b1-4)GlcNAc(b1-3)Gal(b1-4)GlcNAc(b1-3)Gal(b1-4)GlcNAc(b1-2)Man(a1-3)]Man(b1-4)GlcNAc(b1-4)[Fuc(a1-6)]GlcNAc
# Summary of the method: as §1
# [25] = biological target: Gal(b1-4)GlcNAc(b1-3)Gal(b1-4)GlcNAc(b1-3)Gal(b1-4)GlcNAc(b1-3)Gal(b1-4)GlcNAc(b1-3)Gal(b1-4)GlcNAc(b1-2)Man(a1-3)[Gal(b1-4)GlcNAc(b1-3)Gal(b1-4)GlcNAc(b1-3)Gal(b1-4)GlcNAc(b1-3)Gal(b1-4)GlcNAc(b1-3)Gal(b1-4)GlcNAc(b1-2)Man(a1-6)]Man(b1-4)GlcNAc(b1-4)GlcNAc
# Summary of the method: as §1
# [26] = biological target: Gal(b1-4)GlcNAc(b1-3)Gal(b1-4)GlcNAc(b1-3)Gal(b1-4)GlcNAc(b1-3)Gal(b1-4)GlcNAc(b1-3)Gal(b1-4)GlcNAc(b1-2)[Gal(b1-4)GlcNAc(b1-3)Gal(b1-4)GlcNAc(b1-3)Gal(b1-4)GlcNAc(b1-3)Gal(b1-4)GlcNAc(b1-3)Gal(b1-4)GlcNAc(b1-6)]Man(a1-6)[Gal(b1-4)GlcNAc(b1-3)Gal(b1-4)GlcNAc(b1-3)Gal(b1-4)GlcNAc(b1-3)Gal(b1-4)GlcNAc(b1-3)Gal(b1-4)GlcNAc(b1-2)Man(a1-3)]Man(b1-4)GlcNAc(b1-4)[Fuc(a1-6)]GlcNAc
# Summary of the method: as §1
# [27] = biological target: Gal(b1-4)GlcNAc(b1-3)Gal(b1-4)GlcNAc(b1-6)[Gal(b1-3)]GalNAc
# Summary of the method: as §1
# [28] = biological target: Gal(b1-4)GlcNAc(b1-6)[Gal(b1-4)GlcNAc(b1-3)]GalNAc
# Summary of the method: as §1
# [29] = biological target: GalNAc(a1-3)Gal
# Summary of the method: as §1
# [30] = biological target: GlcNAc(a1-6)Gal(b1-4)GlcNAc
# Summary of the method: as §1
# [31] = biological target: GlcNAc(b1-3)Gal(b1-4)GlcNAc(b1-2)Man(a1-3)[GlcNAc(b1-3)Gal(b1-4)GlcNAc(b1-2)Man(a1-6)]Man(b1-4)GlcNAc(b1-4)GlcNAc
# Summary of the method: as §1
# [32] = biological target: GlcNAc(b1-3)Gal(b1-4)GlcNAc(b1-3)Gal(b1-4)GlcNAc(b1-2)Man(a1-3)[GlcNAc(b1-3)Gal(b1-4)GlcNAc(b1-3)Gal(b1-4)GlcNAc(b1-2)Man(a1-6)]Man(b1-4)GlcNAc(b1-4)[Fuc(a1-6)]GlcNAc
# Summary of the method: as §1
# [33] = biological target: Man(a1-2)Man(a1-2)Man(a1-6)[Man(a1-3)]Man
# Summary of the method: as §1
# [34] = biological target: Man(a1-2)Man(a1-3)Man
# Summary of the method: as §1
# [35] = biological target: Neu5Ac(a2-3)Gal(b1-3)GlcNAc6S
# Summary of the method: as §1
# [36] = biological target: Neu5Ac(a2-3)Gal(b1-4)GlcNAc(b1-2)Man(a1-3)[GlcNAc(b1-4)][Neu5Ac(a2-3)Gal(b1-4)GlcNAc(b1-2)Man(a1-6)]Man(b1-4)GlcNAc(b1-4)GlcNAc
# Summary of the method: as §1
# [37] = biological target: Neu5Ac(a2-3)Gal(b1-4)[Fuc(a1-3)]GlcNAc(b1-3)Gal(b1-4)GlcNAc
# Summary of the method: as §1
# [38] = biological target: Neu5Ac(a2-3)Gal(b1-4)[Fuc(a1-3)]GlcNAc(b1-3)Gal(b1-4)[Fuc(a1-3)]GlcNAc(b1-3)Gal(b1-4)[Fuc(a1-3)]GlcNAc
# Summary of the method: as §1
# [39] = biological target: Neu5Ac(a2-6)Gal(b1-4)GlcNAc(b1-2)Man(a1-6)Man(b1-4)GlcNAc(b1-4)GlcNAc
# Summary of the method: as §1
# [40] = biological target: Neu5Ac(a2-6)Gal(b1-4)GlcNAc(b1-3)Gal(b1-4)GlcNAc(b1-2)Man(a1-3)[Neu5Ac(a2-6)Gal(b1-4)GlcNAc(b1-3)Gal(b1-4)GlcNAc(b1-2)Man(a1-6)]GalNAc
# Summary of the method: as §1
# [41] = biological target: Neu5Ac(a2-6)Gal(b1-4)GlcNAc(b1-3)Gal(b1-4)GlcNAc(b1-3)Gal(b1-4)GlcNAc
# Summary of the method: as §1
# [42] = biological target: Neu5Ac(b2-6)Gal(b1-4)GlcNAc
# Summary of the method: as §1
# [43] = biological target: Neu5Gc(a2-3)Gal(b1-4)[Fuc(a1-3)]GlcNAc
# Summary of the method: as §1
binder,measurement,setting,value
DrGal9 (Danio rerio) (protein) MAFYQQPPYYNPRIPFSGPIQGGLQDGKSIIISGRVLPGANRFHVNLQCGSHSEANVALHFNPRYEDTDYVVNNSYLNRTWGSEERKYESPFAQGQTFTLQILVAQDKYKISTNGRHFMDYKHRIPFTQVDTVAVEGMVEVNSVAFQNPAGFIPPQAGYAPQYAVPPGCGFPAFPSAPNYTIPHKTVMNGGLHPGKNIVINGVVNPNAKSIIFNLCYRSGIAFHYNPRFDENVVVRNTNQMEKWGAEERFGGLPFHKGQPFQVTISCNPQHYNVFVNGKQEHTYKHRYTKLNDIDILEICGDLQLTSVQA,glycan array binding signal (z-score),[1],-0.123
same,glycan array binding signal (z-score),[2],3.83
same,glycan array binding signal (z-score),[3],-0.32
same,glycan array binding signal (z-score),[4],-0.391
same,glycan array binding signal (z-score),[5],0.599
same,glycan array binding signal (z-score),[6],3.36
same,glycan array binding signal (z-score),[7],-0.391
same,glycan array binding signal (z-score),[8],-0.329
same,glycan array binding signal (z-score),[9],-0.36
same,glycan array binding signal (z-score),[10],-0.336
same,glycan array binding signal (z-score),[11],-0.409
same,glycan array binding signal (z-score),[12],-0.376
same,glycan array binding signal (z-score),[13],-0.356
same,glycan array binding signal (z-score),[14],-0.351
same,glycan array binding signal (z-score),[15],-0.117
same,glycan array binding signal (z-score),[16],-0.053
same,glycan array binding signal (z-score),[17],1.3
same,glycan array binding signal (z-score),[18],5.22
same,glycan array binding signal (z-score),[19],0.373
same,glycan array binding signal (z-score),[20],4.02
same,glycan array binding signal (z-score),[21],4.33
same,glycan array binding signal (z-score),[22],3.48
same,glycan array binding signal (z-score),[23],3.44
same,glycan array binding signal (z-score),[24],3.19
same,glycan array binding signal (z-score),[25],3.05
same,glycan array binding signal (z-score),[26],3.6
same,glycan array binding signal (z-score),[27],0.054
same,glycan array binding signal (z-score),[28],-0.007
same,glycan array binding signal (z-score),[29],-0.402
same,glycan array binding signal (z-score),[30],-0.386
same,glycan array binding signal (z-score),[31],1.73
same,glycan array binding signal (z-score),[32],3.13
same,glycan array binding signal (z-score),[33],-0.361
same,glycan array binding signal (z-score),[34],-0.396
same,glycan array binding signal (z-score),[35],-0.144
same,glycan array binding signal (z-score),[36],0.144
same,glycan array binding signal (z-score),[37],-0.356
same,glycan array binding signal (z-score),[38],-0.384
same,glycan array binding signal (z-score),[39],-0.399
same,glycan array binding signal (z-score),[40],1.22
same,glycan array binding signal (z-score),[41],0.598
same,glycan array binding signal (z-score),[42],-0.398
same,glycan array binding signal (z-score),[43],-0.351
